Among the data in PubChem BioAssay are composite z-score, z-score and composite Z-score values, retold here.

Activity calls are given as the source filed them.

For experiment [1], the system named is Human papillomavirus type 1a protein E7 (residues 44-93). Put plainly: small molecules binding HPV E7 44-93 – biochemical, small-molecule microarray, residues 44-93, 635 nm fluorescence, primary screen (AID 1108).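 Note: E7 fragment applied at 1 µg/mL in TBST for 1 h at 4 C; score combines spot fluorescence with its signal to noise ratio.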 Particulars: fluorescence 635 nm, higher = more signal.
Experiment [2] is described as follows: hepatitis C replication reporter changes, two-sided – Huh7 cells, luciferase reporter, HCV replication inhibitor project, primary screen (AID 1109).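 Note: huh7 hepatoma cells harbouring a luciferase neomycin HCV replicon reporter; luciferase luminescence as measure of HCV replicon replication; test concentration not given here.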 Particulars: Huh7 HCV replicon luciferase reporter, 48 h; higher = more signal. Background: In a reporter assay the amount or activity of a reporter protein is the signal.
Experiment [3] concerns the target Left-right determination factor 2 (Homo sapiens) (UniProt O00292). As to the kind of experiment: small molecules binding LEFTY2 protein – biochemical, small-molecule microarray, 635 nm fluorescence scan, primary screen (AID 1110). Particulars: higher = more signal.
In experiment [4] the target is Calmodulin-1 (Homo sapiens) (UniProt P0DP23). As to the kind of experiment: small molecules binding calmodulin-1 with EGTA – biochemical, small-molecule microarray, Cy5-labelled CALM1, profiling panel (AID 1111).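 Note: labelled calmodulin applied in Tris saline Tween buffer holding calcium plus EGTA and DTT.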 The following applies: Cy5-CALM1 binding fluorescence, higher = more signal.
Experiment [5] shares this target. Put plainly: small molecules binding Ca-loaded calmodulin-1 – biochemical, small-molecule microarray, Cy5-labelled CALM1, plus calcium, artefact control for SMM control-protein annotation, profiling panel (AID 1112).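 Note: score merges spot fluorescence with signal to noise from triplicate slides.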 Particulars: Cy5-CALM1 binding fluorescence, higher = more signal.
Experiment [6] can be described thus: probe aWnt5a binding to arrayed compounds – biochemical, biotinylated probe, 635/667 nm fluorescence, primary screen (AID 1113).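 Note: score merges 667 nm fluorescence intensity with signal-to-noise per printed feature.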 Particulars: small-molecule microarray, higher = more signal.
Experiment [7] in a line: probe aShh binding to arrayed compounds – biochemical, biotinylated probe, 635/667 nm fluorescence, primary screen (AID 1114).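 Note: probe is biotin-labelled aShh protein from a stem cell growth factor screen; measures binding of labelled protein to compounds printed on the slide; score merges feature fluorescence at 667 nm with signal-to-noise.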 Particulars: small-molecule microarray, higher = more signal.
Experiment [8] can be described thus: probe aNog binding to arrayed compounds – biochemical, biotinylated probe, 635/667 nm fluorescence, primary screen (AID 1115).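 Note: probe is biotinylated aNog protein used at 0.15 µg/mL for 1 h at 4 C; z-score combines 667 nm fluorescence of each spot with its signal to noise.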 Particulars: small-molecule microarray, higher = more signal.
Experiment [9] addresses Torsin-1A-interacting protein 1 (Homo sapiens) (UniProt Q5JTV8). As to the kind of experiment: compound microarray binding of lysate hLAP1 – cell lysate, small-molecule microarray, COS7 lysate, 635/667 nm fluorescence, primary screen (AID 1116). Particulars: 635 nm fluorescence, higher = more signal.
Experiment [10] deals with Alpha-bungarotoxin (Bungarus multicinctus) (UniProt P60615). Put plainly: compounds binding labelled alpha-BTX control protein – biochemical, small-molecule microarray, Alexa647 label, 635/667 nm fluorescence, artefact control for SMM control protein annotation, profiling panel (AID 1117). The following applies: alpha-BTX-A647 binding fluorescence, higher = more signal.
Chain of Alpha-bungarotoxin (Bungarus multicinctus) (P60615 whole entry, looked up): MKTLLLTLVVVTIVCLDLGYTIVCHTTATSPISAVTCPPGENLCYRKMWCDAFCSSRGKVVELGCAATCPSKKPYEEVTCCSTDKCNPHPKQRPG
The target in the next experiment is Albumin (Bos taurus) (UniProt P02769). As to the kind of experiment: compounds binding labelled BSA control protein – biochemical, small-molecule microarray, Alexa647 label, 635/667 nm fluorescence, artefact control for SMM control protein annotation, profiling panel (AID 1118).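 Note: score merges 667 nm emission intensity and signal-to-noise per printed compound spot.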 The following applies: BSA-A647 binding, fluorescence 635 nm, higher = more signal.
Chain of Albumin (Bos taurus) (P02769 whole entry, looked up): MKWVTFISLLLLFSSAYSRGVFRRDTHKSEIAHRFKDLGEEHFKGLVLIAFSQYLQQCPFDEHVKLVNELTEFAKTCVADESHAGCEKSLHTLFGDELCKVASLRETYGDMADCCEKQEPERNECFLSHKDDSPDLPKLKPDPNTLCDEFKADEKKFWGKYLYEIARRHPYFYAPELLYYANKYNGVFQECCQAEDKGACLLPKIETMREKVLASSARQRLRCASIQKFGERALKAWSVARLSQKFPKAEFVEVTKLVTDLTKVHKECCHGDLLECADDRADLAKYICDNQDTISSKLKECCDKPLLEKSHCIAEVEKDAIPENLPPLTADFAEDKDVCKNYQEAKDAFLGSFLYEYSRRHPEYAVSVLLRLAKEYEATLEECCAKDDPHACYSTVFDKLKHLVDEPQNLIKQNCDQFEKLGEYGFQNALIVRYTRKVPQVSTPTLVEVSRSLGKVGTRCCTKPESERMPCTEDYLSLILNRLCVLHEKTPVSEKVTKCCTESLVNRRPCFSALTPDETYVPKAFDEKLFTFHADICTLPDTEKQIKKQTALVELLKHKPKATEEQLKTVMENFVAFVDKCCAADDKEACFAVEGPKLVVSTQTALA
Experiment [11] is described as follows: probe aXIP binding to arrayed compounds – biochemical, NeuroSMM set, 635/667 nm fluorescence, primary screen (AID 1119).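 Note: probe is the protein aXip251-270 applied at 1 µg/mL to compound-printed slides; binding of probe to printed compounds measured as 667 nm fluorescence plus signal to noise.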 The following applies: small-molecule microarray, higher = more signal, called active from +8 up or from −8 down.
A short description of experiment [12]: probe aNOTCH3 binding on compound microarray – biochemical, small-molecule microarray, 635/667 nm fluorescence, primary screen (AID 1120).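 Note: probe is a biotin-tagged antibody raised against NOTCH3 rather than NOTCH3 protein; score merges spot fluorescence near 667 nm with spot signal to noise.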 The following applies: higher = more signal.
Experiment [13] is described as follows: probe aNOTCH2 binding on compound microarray – biochemical, small-molecule microarray, 635/667 nm fluorescence, primary screen (AID 1121).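 Note: score merges feature fluorescence read at 667 nm with its signal to noise.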 The following applies: higher = more signal.
In experiment [14] the target is Carbonic anhydrase 2 (Homo sapiens) (UniProt P00918). As to the kind of experiment: compounds binding carbonic anhydrase 2 – biochemical, small-molecule microarray, Alexa647-labelled CAII, profiling panel (AID 1122). Particulars: CAII-A647 binding fluorescence, higher = more signal.
A short description of experiment [15]: COS7 lysate on small-molecule microarray, probe aHis, 635 nm (AID 1123).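 Note: z-score combines 667nm fluorescence intensity with signal-to-noise per printed compound spot.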 The following applies: COS7 cell lysate, fluorescence, higher = more signal.
Experiment [16] in a line: probe aLAP1 signal on lysate-treated microarray – cell lysate, small-molecule microarray, COS7 lysate, primary screen (AID 1124).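 Note: lysate comes from COS7 cells expressing LAP1 and is applied at 0.3 µg/mL; score merges spot fluorescence near 667 nm with signal-to-noise over triplicate slides.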 The following applies: probe aLAP1, fluorescence, higher = more signal.
In another experiment the test system is Sam68 (KHDRBS1). As to the kind of experiment: compounds binding KHDRBS1 protein – biochemical, small-molecule microarray, 635 nm fluorescence, primary screen (AID 1125).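 Note: score merges 667 nm channel intensity with signal to noise over triplicate slides.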 Particulars: higher = more signal.
Experiment [17] relates to Chordin-like protein 2 (CHRDL2). As to the kind of experiment: compounds binding chordin-like 2 – biochemical, small-molecule microarray, 635 nm fluorescence, primary screen (AID 1126).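 Note: printed compound slides probed with Chrdl2 protein at 4 µg/mL for 1 h at 4 C; score merges 667 nm emission intensity with signal to noise over three replicate slides.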 Particulars: fluorescence 635 nm, higher = more signal.
Experiment [18] addresses Concanavalin-A (Canavalia ensiformis) (UniProt P02866). Put plainly: compounds binding concanavalin A lectin – biochemical, small-molecule microarray, Alexa647 label, 635 nm, artefact control for SMM control protein annotation, primary screen (AID 1127).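 Note: z combines 667 nm emission intensity with signal-to-noise across three replicate slides.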 Particulars: ConA-A647 binding fluorescence, higher = more signal.

Chain of Left-right determination factor 2 (Homo sapiens) (O00292 whole entry, looked up): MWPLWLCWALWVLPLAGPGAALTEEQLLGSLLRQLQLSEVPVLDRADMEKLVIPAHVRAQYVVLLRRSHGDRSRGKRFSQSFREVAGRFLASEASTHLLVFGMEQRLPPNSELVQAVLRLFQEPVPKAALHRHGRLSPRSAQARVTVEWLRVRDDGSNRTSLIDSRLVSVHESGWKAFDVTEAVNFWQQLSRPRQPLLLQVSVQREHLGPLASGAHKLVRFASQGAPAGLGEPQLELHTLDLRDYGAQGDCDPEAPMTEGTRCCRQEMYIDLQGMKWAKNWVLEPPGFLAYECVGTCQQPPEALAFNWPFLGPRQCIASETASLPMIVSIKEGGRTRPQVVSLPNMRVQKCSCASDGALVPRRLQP
Chain of Torsin-1A-interacting protein 1 (Homo sapiens) (Q5JTV8 whole entry, looked up): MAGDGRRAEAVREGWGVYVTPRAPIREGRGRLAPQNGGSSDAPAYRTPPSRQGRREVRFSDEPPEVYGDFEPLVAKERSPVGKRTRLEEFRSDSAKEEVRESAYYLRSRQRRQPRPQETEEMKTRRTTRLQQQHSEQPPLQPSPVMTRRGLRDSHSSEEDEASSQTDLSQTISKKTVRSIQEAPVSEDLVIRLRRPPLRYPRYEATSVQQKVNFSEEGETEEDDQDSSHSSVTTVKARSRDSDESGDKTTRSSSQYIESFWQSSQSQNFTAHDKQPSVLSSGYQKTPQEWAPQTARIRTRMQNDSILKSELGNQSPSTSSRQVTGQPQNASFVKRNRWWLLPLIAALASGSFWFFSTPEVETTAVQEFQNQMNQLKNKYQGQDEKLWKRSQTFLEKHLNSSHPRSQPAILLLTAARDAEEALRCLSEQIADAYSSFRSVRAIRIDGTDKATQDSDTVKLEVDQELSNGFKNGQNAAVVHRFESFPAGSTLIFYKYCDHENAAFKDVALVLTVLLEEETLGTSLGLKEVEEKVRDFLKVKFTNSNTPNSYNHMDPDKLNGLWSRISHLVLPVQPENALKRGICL
Chain of Concanavalin-A (Canavalia ensiformis) (P02866 whole entry, looked up): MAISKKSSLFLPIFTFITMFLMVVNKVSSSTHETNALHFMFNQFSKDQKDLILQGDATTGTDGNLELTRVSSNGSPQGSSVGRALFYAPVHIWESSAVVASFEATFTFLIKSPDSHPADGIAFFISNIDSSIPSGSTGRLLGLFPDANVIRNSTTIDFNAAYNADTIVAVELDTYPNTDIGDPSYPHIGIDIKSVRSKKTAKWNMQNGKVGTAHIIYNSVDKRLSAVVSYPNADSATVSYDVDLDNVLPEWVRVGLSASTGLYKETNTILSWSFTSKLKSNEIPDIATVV

As to `CCCCN1CC=CC23O[C@@H]4/C=C\CCCOC(=O)C4[C@H]2C(=O)N(CCCO)[C@@H]3C1=O` (stereo not given in full), the composite z-score in experiment [1] was 0.498; in [3], -1.08; in experiment [4], -0.692; in [5], -0.298; in experiment [6], -0.124; in [7] it was -0.0211. The composite z-score in experiment [8] is 0.13; in [9], 2.1; in experiment [10] it was -0.803; in the experiment with Albumin (Bos taurus), -0.314; in [12] it was -0.229; in experiment [13], -0.18. The composite z-score is 0.939 in experiment [14]; 1.28 in experiment [15]; 1.82 in [16]; -0.158 with Sam68 (KHDRBS1); -0.824 in experiment [17]; -1.4 in [18]. This compound also showed a z-score in experiment [2] of -0.381. Also, in [11], the composite Z-score is 0.949 (inactive).

Consider `C#CCOc1ccc(C[C@@H](C(=O)OC)N(CC#C)[C@@H](/C=C/C2CC2)[C@H](O)Cc2ccccc2)cc1`, for which the composite z-score in experiment [1] is -0.802; in [3] it was -0.336; in experiment [4], -1.1; in [5], -1.69; in experiment [6] it was -0.2; in experiment [7], -0.221. In addition, the composite z-score in experiment [8] is -0.337; in experiment [9], 0.255; in [10], -0.335; with Albumin (Bos taurus), -0.485; in experiment [12], -0.19; in [13] it was -0.208. The composite z-score was 0.0591 in experiment [14]; -0.148 in [15]; 0.286 in experiment [16]; -0.51 in the experiment on Sam68 (KHDRBS1); 0.212 in [17]; -0.557 in [18]. This compound gave a z-score in experiment [2] of -2.06. In [11], the composite Z-score is -0.423 (inactive).

Consider `COc1ccc(CCNC(=O)[C@@]2(C)c3ccccc3C(=O)N(c3ccc(C)cn3)[C@H]2c2ccc(CO)cc2)cc1`, for which the composite z-score in experiment [1] is -0.992; in [3] it was -0.839; in [4], -0.4; in [5] it was -0.141; in [6], -0.096; in experiment [7] it was 1.9. Further, the composite z-score in experiment [8] is -0.118; in experiment [9], 0.56; in [10], -0.438; with Albumin (Bos taurus) it was -0.252; in experiment [12], -0.365; in experiment [13] it was -0.0956. The composite z-score in [14] was 0.793; in experiment [15], -0.335; in [16] it was 0.165; with Sam68 (KHDRBS1), 0.243; in [17], -1.02; in [18], -0.699. For the same compound, the z-score in experiment [2] was -0.583. Further, the composite Z-score in experiment [11] was -0.133 (inactive).

Regarding `COC(=O)[C@@]1(Cc2ccccc2)[C@H]2c3cc(C(=O)N4CCCC4)n(Cc4c(CO)[nH]cc(C)c4=O)c3C[C@H]2CN1C(=O)c1ccccc1`, the composite z-score in experiment [1] was -0.596; in [3], -0.169; in experiment [4], 1.71; in experiment [5], 0.893; in [6], 0.0775; in experiment [7], -0.181. Also, the composite z-score in [8] is 1.28; in experiment [9], 2.02; in [10], 0.546; with Albumin (Bos taurus) it was 0.677; in [12] it was 0.0076; in experiment [13] it was 0.154. For the same compound, the composite z-score in experiment [14] is 0.701; in experiment [15], 2.64; in experiment [16], 1.32; in the experiment with Sam68 (KHDRBS1), 0.109; in experiment [17], -0.174; in experiment [18] it was 0.0417. For the same compound, the z-score in [2] is -0.783. In experiment [11], the composite Z-score is -0.0461 (inactive).

Regarding `COc1ccc([Si](C)(C)[C@@H]2[C@@H](CCO)O[C@]3(C(=O)N(Cc4cccc(N5CCOC5=O)c4)c4ccccc43)[C@H]2C)cc1`, the composite z-score in [1] is 0.542; in experiment [3], 0.133; in experiment [4] it was 1.37; in experiment [5], 0.924; in experiment [6], -0.0704; in experiment [7] it was 0.0756. Also, the composite z-score was 0.36 in experiment [8]; 0.412 in [9]; 1.32 in [10]; 0.757 with Albumin (Bos taurus); 0.326 in experiment [12]; -0.0907 in experiment [13]. Moreover, the composite z-score was 0.219 in [14]; 0.531 in experiment [15]; -0.231 in experiment [16]; 1.15 in the experiment on Sam68 (KHDRBS1); -0.0408 in experiment [17]; 1.12 in experiment [18]. Moreover, the z-score in experiment [2] was -4.17. Moreover, the composite Z-score in experiment [11] is -0.295 (inactive).
